High-throughput results: PubChem, DiRusso Lab, Biochemistry Department, University of Nebraska
Chlamy TAG: inducers of triacylglycerol accumulation in Chlamydomonas reinhardtii algae; Chlamydomonas reinhardtii TAG, Nile Red fluorescence, 72 h; calls only at 10 µM (by protocol); 0.84% of 44,000 active; call rule not given here;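 note: hits raise Nile Red signal meaning more stored TAG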
Active calls of the source: *; i = inactive; + = active, no number. Many of the other results were omitted from the sample, so hits are more common in it than they were.

SMILES	Chlamy TAG
CC(C)c1ccc(CN2CCN(C)CC2)cc1	+
COc1cc(CN2CCN(Cc3ccccc3)CC2)cc(OC)c1	+
COc1ccc(OC)c(CNCCc2ccc([N+](=O)[O-])cc2)c1	+
Cc1cc(C)cc(N2C(=O)CC(=O)NC2=O)c1	i
CCCN1CCC(N2CCCC2)CC1	i
Clc1cccc(N2CCN(Cc3ccccc3Cl)CC2)c1	i
COCC(C)NC1CC2CCC1C2 (stereo not given)	i
Cc1ccc(CN2CCN(c3ccc(Cl)cc3)CC2)cc1	i
Cc1ccccc1N1CCN(Cc2ccc(N(C)C)cc2)CC1	i
COc1cc(Br)c(CN2C[C@@H]3C[C@@H](C2)c2cccc(=O)n2C3)cc1OC	i
COc1ccc(N2CCN(Cc3ccc(Cl)c(Cl)c3)CC2)cc1	i
Fc1cccc(CN2CCN(c3ccccc3Cl)CC2)c1	i
COc1cccc(CN2CCN(C)CC2)c1	i
CN(C)c1ccc(CN2CCN(c3ccccc3Cl)CC2)cc1	i
COc1cccc(CN2CCN(Cc3ccccc3)CC2)c1	i
CN1CCN(c2ccccc2[N+](=O)[O-])CC1	i
CCCN(CCO)C1CCCC(C)C1 (stereo not given)	i
O=[N+]([O-])c1cc2c(cc1CNCCc1cccc(F)c1)OCO2	i
CCOc1ccc(CN2CCN(c3ccccc3OC)CC2)cc1	+
Clc1ccc(N2CCN(Cc3ccc4c(c3)OCO4)CC2)cc1	+
Cc1ccc(N2CCN(CCc3ccccc3)CC2)cc1	+
O=[N+]([O-])c1ccc(N2CCN(Cc3cccc(Cl)c3)CC2)cc1	i
CC(CC(=O)NCCc1ccccc1)S(=O)O (stereo not given) (tested in a mixture with another compound)	i
C(#CCN1CCCCC1)COc1ccccc1	+
O=[N+]([O-])c1ccc(CN2CCN(Cc3ccccc3)CC2)cc1	+
SMILES	Chlamy TAG
CCOc1cc(CN2CCN(c3ccccc3C)CC2)ccc1O	i
Cc1ccc(CN2CCN(C)CC2)cc1	i
Cc1ccccc1N1CCN(Cc2ccc([N+](=O)[O-])cc2)CC1	+
CN1CCN(c2ccc([N+](=O)[O-])cc2F)CC1	i
OCCN1CCN(Cc2ccc(F)cc2)CC1	i
CN1CCN(Cc2ccccc2)CC1	i
c1ccc2c(CN3CCCCCCC3)c[nH]c2c1	i
CSc1nc2ccccc2c(=O)n1-c1ccccc1	i
OCCN1CCN(Cc2ccc(Cl)cc2Cl)CC1	i
COc1ccccc1N1CCN(Cc2ccc(N(C)C)cc2)CC1	i
Cc1ccc(CN2CCN(CCO)CC2)cc1	+
COc1cccc(N2CCN(Cc3ccc(Br)cc3)CC2)c1	i
COCCCNC1CCSC1 (stereo not given)	i
CCCN(Cc1cccnc1)CC1CC1	i
Oc1cccc(CN2CCN(c3ccccc3Cl)CC2)c1	i
Cc1cccc(-n2c(-c3cccnc3)nc3ccccc3c2=O)c1	i
C(#CCN1CCOCC1)COc1ccccc1	i
O=C(COc1ccccc1)N1CCN(Cc2ccc([N+](=O)[O-])cc2)CC1	i
Cc1ccc(Cl)c(C(=O)CN(C)C)c1	i
CCOc1ccccc1CN1CCN(c2ccccc2OC)CC1	i
O=C(Cc1ccccc1)N1CCN(Cc2ccccc2)CC1	i
COc1ccccc1N1CCN(Cc2ccccc2)CC1	i
Clc1ccccc1N1CCN(Cc2ccccc2)CC1	i
CN1CCN(Cc2cccc([N+](=O)[O-])c2)CC1	i
CN(C)c1ccc(CN2CCN(Cc3ccccc3)CC2)cc1	i
SMILES	Chlamy TAG
CCCCOc1ccc(CN2CCN(CC)CC2)cc1	i
Fc1ccc(N2CCN(Cc3ccccc3)CC2)cc1	+
COc1ccccc1CCNCc1ccccc1C	i
Cc1ccccc1N1CCN(Cc2cccc([N+](=O)[O-])c2)CC1	i
Cc1cccc(N2CCN(Cc3cccc(Cl)c3)CC2)c1C	i
CCC(C)N1CCN(C(=O)COc2ccc(Br)cc2)CC1 (stereo not given)	i
COc1cc(Br)cc(/C=C/[N+](=O)[O-])c1O	i
CCc1ccc(CN2CCN(C(C)C)CC2)cc1	i
CCOc1ccccc1CN1CCN(c2ccccc2C)CC1	i
CC(C)Oc1ccc(C2(O)C(=O)NC(=O)NC2=O)cc1	i
COc1ccc(/C=C/c2nc3ccccc3c(=O)n2-c2cccc(C)c2)cc1	i
Nc1ccc(Cl)cc1C(=O)c1ccccc1	i
COc1cccc(CN2CCN(c3ccccc3Cl)CC2)c1	i
Fc1ccc(CN2CCN(c3ccccc3Cl)CC2)cc1	+
CCc1ccc(CN2CCN(c3ccccc3OC)CC2)cc1	i
Cc1ccccc1N1CCN(Cc2ccc(Cl)cc2)CC1	i
CCOc1ccc(CN2CCN(c3ccc(F)cc3)CC2)cc1	+
COc1ccc(CN2CCN(c3cccc(OC)c3)CC2)cc1	i
C1CN(C2CCSC2)CCO1 (stereo not given)	i
c1ccc(CN2CCN(C3CCCCC3)CC2)cc1	+
Oc1ccc(CN2CCN(c3cccc(Cl)c3)CC2)cc1	+
CCN1CCN(Cc2ccc([N+](=O)[O-])cc2)CC1	i
COc1ccc(OC)c(CNCCc2cccc(F)c2)c1	i
CN1CCN(Cc2ccc(Cl)cc2)CC1	i
CCc1ccc(CN2CCN(C)CC2)cc1	i
